Data taken from PMC4336329 (PLoS ONE, 2015).
In all, about 310,000 compounds went through this assay and about 14,000 (4.5%) showed an effect of 50% or more. The effect is printed as a negative number. The full list was thinned out, with strong results kept by preference.

These compounds were tested against human ether-à-go-go-related gene (hERG) potassium channel (human, UniProt Q12809) (assay: primary screen, population patch clamp on CHO cells stably expressing hERG; higher = less effect of the substance).
Sequence of human ether-à-go-go-related gene (hERG) potassium channel (Q12809 whole entry, looked up): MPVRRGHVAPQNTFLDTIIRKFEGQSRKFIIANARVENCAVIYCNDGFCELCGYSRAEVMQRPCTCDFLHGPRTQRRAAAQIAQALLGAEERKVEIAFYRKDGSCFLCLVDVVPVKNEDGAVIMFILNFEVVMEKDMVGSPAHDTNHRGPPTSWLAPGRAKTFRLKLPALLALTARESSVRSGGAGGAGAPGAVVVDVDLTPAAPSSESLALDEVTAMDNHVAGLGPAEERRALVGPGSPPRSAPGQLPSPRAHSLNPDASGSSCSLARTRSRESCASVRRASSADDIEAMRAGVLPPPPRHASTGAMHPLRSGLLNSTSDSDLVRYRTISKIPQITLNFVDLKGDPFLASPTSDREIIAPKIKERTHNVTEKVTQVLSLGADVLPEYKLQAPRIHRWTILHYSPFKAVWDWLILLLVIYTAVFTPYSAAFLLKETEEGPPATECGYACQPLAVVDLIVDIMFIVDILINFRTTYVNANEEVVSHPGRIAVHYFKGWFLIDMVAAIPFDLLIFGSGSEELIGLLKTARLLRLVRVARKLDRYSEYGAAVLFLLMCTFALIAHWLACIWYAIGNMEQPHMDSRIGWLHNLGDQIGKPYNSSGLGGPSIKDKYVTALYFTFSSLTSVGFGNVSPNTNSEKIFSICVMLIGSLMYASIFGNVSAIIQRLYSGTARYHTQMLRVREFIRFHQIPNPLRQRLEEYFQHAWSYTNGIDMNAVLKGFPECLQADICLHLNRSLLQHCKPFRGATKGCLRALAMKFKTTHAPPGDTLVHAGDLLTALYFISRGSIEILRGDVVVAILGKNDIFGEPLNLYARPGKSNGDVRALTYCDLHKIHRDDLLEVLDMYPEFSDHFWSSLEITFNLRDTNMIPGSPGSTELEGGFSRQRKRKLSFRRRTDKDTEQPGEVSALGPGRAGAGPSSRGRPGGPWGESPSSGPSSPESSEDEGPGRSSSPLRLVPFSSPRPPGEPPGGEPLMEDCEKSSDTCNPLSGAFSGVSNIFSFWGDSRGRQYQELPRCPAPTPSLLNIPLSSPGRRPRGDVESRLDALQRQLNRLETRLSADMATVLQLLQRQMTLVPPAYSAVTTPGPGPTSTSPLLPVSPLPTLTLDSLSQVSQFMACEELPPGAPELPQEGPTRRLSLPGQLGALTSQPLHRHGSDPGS
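Further: peak tail current of the secondary pulse compared with the same well before compound.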

| SMILES | hERG current change (%, negative = inhibition) at 10uM |
| --- | --- |
| CC(=O)Nc1ccc(S(=O)(=O)N2CCN=C2SCc2ccc(C)cc2)cc1 | -12% |
| CN1CCN(CCC(=O)N/N=C/c2cc3c(cc2[N+](=O)[O-])OCO3)CC1 | 9.64% |
| Cl.O=C(C1CCN(S(=O)(=O)c2cccs2)CC1)N1CCN(Cc2ccccc2)CC1 | 3.79% |
| COc1cccc(CN2CCN(Cc3ccon3)CC2CCO)c1 (centres unmarked) | 0.227% |
| COc1ccc(/C=C(\NC(=O)c2ccccc2)C(=O)NCCC(=O)O)cc1 | 26.3% |
| OC(COCc1cccs1)CN1CCN(c2ccccc2Cl)CC1 (centres unmarked) | -71% |
| O=C1CC(c2ccc(F)cc2)CC(O)=C1C=NCCN1CCNCC1 (centres unmarked) | 6.09% |
| CCOC(=O)[C@H]1[C@H]2COc3cc(OC)ccc3[C@@H]2N2C(=O)CN(Cc3ccc(OC)cc3)C(=O)[C@@]12C | -1.96% |
| CC(C)(C)N1CC(C(=O)Nc2ccc(C#N)cc2)CC1=O (centres unmarked) | 11.6% |
| CCn1c(=O)c(CCC(=O)N2CCN(c3ccccn3)CC2)c(C)c2c(C)nn(-c3ccccc3)c21 | -17.8% |
| O=C(c1cccs1)N1CCCN(c2ncnc3scc(-c4ccccc4)c23)CC1 | -60.7% |
| C1CCc2nc3c(nc2C1)CCCC3 | -10.7% |
| CCN(CC)CCNC(=O)c1ccc(Cl)c(S(=O)(=O)N2CCCCCC2)c1.Cl | -67.4% |
| CCC1Oc2ccc(C)cc2N(CC(=O)NCCCN2CCCCC2C)C1=O (centres unmarked) | 3.15% |
| O=C(NCCCn1ccnc1)/C(=C\c1cccnc1)NC(=O)c1cccc(Br)c1 | -0.509% |
| O=S(=O)(Nc1ccc2c(c1)OCO2)c1ccc(Br)s1 | -18.1% |
| O=C(CNC(=O)c1ccccc1Cl)OCC(=O)N1CCc2ccccc21 | -10.5% |
| CCOC(=O)c1sc(=S)n(C)c1C | 12% |
| CCN(CC)CCn1c(NC(=O)c2ccccc2O)nc2ccccc21 | -68% |
| CCCn1c2ccccc2c2cc(C(=O)O)ccc21 | 6.24% |
| O=S(=O)(Nc1cc(F)ccc1F)c1cccc2nsnc12 | 11.6% |
| COCCOC1CCN(C(=O)c2cc(COc3ccc(-n4cncn4)cc3)on2)CC1 | -22.8% |
| O=C(N/N=C\c1c(O)ccc2ccccc12)c1ccc(O)cc1 | 14.3% |
